Laboratory results taken from PubChem BioAssay.
A number with no mark means an inactive call. For some of these results: Entries with a potency or affinity are not part of this list. Active and inactive are the calls of the source. Unless noted, how the calls were made is not given here.

Tests used:
[1] = antimalarial activity against Dd2 strain (AID 2302;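 active means growth inhibition above 50% at the single 2 µM test dose, taken to imply half-maximal potency below 2 µM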;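 further: 0% = DMSO untreated growth and 100% = chloroquine plus artemisinin killed control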); conditions: P. falciparum Dd2 in RBCs, LDH growth readout, 72 h; at 2 µM; hits give high values
[2] = human hepatoma cell viability loss – ATP luminescence, cytotoxicity control for P. falciparum antimalarial project, primary screen (AID 2303;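 active means inhibition above 50%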;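 further: 0% = DMSO wells and 100% = digitonin-killed cells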); conditions: HepG2 viability, 24-48 h, at 10 µM, hits give high values
[3] = molecular target: L-lactate dehydrogenase (Plasmodium falciparum (isolate CDC / Honduras)) (UniProt Q27743); experiment: PfLDH activity inhibition – cell lysate, 3D7 strain, counter-screen for P. falciparum growth inhibition project (AID 2304);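 further: 0% = vehicle and 100% = reference inhibitor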; conditions: P. falciparum 3D7 crude extract, LDH APAD/NBT absorbance; at 2 µM; hits give high values
L-lactate dehydrogenase (Plasmodium falciparum (isolate CDC / Honduras)), sequence (Q27743 whole entry, looked up): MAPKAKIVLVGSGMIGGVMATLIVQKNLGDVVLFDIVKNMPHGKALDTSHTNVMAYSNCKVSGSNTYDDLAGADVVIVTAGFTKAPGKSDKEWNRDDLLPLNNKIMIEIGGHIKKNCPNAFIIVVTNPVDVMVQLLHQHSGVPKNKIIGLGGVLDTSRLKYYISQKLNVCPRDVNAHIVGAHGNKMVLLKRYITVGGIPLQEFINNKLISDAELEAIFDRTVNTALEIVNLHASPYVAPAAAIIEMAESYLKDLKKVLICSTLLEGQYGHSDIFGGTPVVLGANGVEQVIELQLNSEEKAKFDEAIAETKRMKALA

[4] = inhibition of 3D7 malaria parasite growth – strain 3D7 (AID 2306);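 further: 0% = DMSO wells and 100% = chloroquine plus artemisinin control wells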; conditions: P. falciparum 3D7 erythrocytic growth, LDH absorbance, 72 h; at 2 µM; hits give high values
[5] = molecular target: Calcium-dependent protein kinase 1 (Plasmodium falciparum (isolate 3D7)) (UniProt P62344); experiment: PfCDPK1 kinase inhibitors, biochemical, TCAMS library (AID 1159585; cut-off not given, nearly all actives have IC50 up to about 0.98 µM;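 further: inhibitors leave more ATP so luminescence rises with inhibition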); conditions: recombinant PfCDPK1, Kinase-Glo ATP depletion luminescence
Calcium-dependent protein kinase 1 (Plasmodium falciparum (isolate 3D7)), sequence (P62344 whole entry, looked up): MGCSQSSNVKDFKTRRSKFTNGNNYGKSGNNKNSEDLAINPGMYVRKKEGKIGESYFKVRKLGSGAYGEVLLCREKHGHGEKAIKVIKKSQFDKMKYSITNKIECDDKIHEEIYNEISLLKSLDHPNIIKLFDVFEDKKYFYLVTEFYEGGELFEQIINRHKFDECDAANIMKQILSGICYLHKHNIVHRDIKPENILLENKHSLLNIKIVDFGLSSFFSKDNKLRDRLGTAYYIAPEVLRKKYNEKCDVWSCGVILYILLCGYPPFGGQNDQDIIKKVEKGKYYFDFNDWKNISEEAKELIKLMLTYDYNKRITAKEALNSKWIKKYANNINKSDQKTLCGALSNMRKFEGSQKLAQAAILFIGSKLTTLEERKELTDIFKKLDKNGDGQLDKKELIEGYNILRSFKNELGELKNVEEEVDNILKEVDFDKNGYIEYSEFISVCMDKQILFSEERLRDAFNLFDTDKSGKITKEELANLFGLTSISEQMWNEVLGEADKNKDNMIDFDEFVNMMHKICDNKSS

[6] = molecular target: Plasmodium falciparum protein kinase 6 (PK6, PF3D7_1337100) (UniProt Q8IDW1); experiment: PfPK6 kinase inhibitors, biochemical, TCAMS library (AID 1159586); conditions: recombinant PfPK6, Kinase-Glo ATP depletion luminescence
Plasmodium falciparum protein kinase 6 (PK6, PF3D7_1337100), sequence (Q8IDW1 1-305): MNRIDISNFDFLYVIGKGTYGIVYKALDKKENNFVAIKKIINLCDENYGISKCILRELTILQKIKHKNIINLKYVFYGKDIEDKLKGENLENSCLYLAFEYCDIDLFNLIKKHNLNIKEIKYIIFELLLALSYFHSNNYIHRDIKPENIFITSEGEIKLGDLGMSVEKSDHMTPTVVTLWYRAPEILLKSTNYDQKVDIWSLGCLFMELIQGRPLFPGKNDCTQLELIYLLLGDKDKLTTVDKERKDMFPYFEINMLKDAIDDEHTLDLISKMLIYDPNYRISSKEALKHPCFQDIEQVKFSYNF

[7] = molecular target: Protein kinase 7 (PK7), Plasmodium falciparum 3D7 (PF3D7_0213400) (UniProt Q7YTF7); experiment: inhibition of Plasmodium PK7 catalytic activity – biochemical, TCAMS antimalarial set, Kinase-Glo luminescence (AID 1159587); conditions: recombinant PfPK7, Kinase-Glo ATP depletion luminescence
Protein kinase 7 (PK7), Plasmodium falciparum 3D7 (PF3D7_0213400), sequence (Q7YTF7 1-343): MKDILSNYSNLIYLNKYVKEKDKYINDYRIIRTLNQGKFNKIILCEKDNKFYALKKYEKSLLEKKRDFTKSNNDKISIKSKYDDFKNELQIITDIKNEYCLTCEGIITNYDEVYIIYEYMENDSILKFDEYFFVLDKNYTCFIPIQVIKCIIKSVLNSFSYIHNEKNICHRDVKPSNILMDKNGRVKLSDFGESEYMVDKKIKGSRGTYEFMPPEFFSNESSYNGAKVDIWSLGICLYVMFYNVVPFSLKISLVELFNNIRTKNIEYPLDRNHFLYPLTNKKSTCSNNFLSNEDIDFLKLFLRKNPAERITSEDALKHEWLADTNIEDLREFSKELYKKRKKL

[8] = molecular target: Calcium-dependent protein kinase 4 (Plasmodium falciparum (isolate 3D7)) (UniProt Q8IBS5); experiment: PfCDPK4 kinase inhibitors, biochemical, TCAMS library (AID 1159588; cut-off not given, nearly all actives have IC50 up to about 0.91 µM); conditions: recombinant PfCDPK4, Kinase-Glo ATP depletion luminescence
Calcium-dependent protein kinase 4 (Plasmodium falciparum (isolate 3D7)), sequence (Q8IBS5 whole entry, looked up): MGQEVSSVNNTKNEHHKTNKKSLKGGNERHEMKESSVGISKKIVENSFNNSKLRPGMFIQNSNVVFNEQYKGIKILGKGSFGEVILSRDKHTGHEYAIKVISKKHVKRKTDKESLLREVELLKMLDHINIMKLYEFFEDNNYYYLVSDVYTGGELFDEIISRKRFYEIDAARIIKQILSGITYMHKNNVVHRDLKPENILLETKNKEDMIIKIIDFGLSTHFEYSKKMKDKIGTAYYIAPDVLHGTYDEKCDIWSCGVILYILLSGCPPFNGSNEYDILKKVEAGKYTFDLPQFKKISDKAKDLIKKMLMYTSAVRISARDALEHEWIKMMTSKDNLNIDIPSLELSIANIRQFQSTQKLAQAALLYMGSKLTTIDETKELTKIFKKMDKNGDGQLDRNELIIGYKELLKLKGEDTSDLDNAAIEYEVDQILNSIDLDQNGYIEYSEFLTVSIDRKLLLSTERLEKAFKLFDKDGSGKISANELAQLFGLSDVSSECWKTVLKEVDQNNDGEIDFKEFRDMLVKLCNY

| Structure (SMILES) | growth inhibition [1] | inhibition [2] | inhibition [3] [%] | growth inhibition [4] | outcome [5] | outcome [6] | outcome [7] | outcome [8] |
| --- | --- | --- | --- | --- | --- | --- | --- | --- |
| CC1(C)S(=O)(=O)CC(O)CS1(=O)=O | 9% | 8% | 3 | 98% (active) | inactive | inactive | inactive | inactive |
| O=[N+]([O-])c1cccc(C(Nc2ccccn2)c2ccc3cccnc3c2O)c1 (stereo not drawn) | 29% | 53% (active) | 0 | 86% (active) | inactive | inactive | inactive | inactive |
| COc1cc2nc(N3CCC(CNC(=O)c4ccc(-c5ccc(C(=O)N(C)C)cc5OCCO)cc4)CC3)nc(N)c2cc1OC | 8% | -7% | -1 | 100% (active) | inactive | inactive | inactive | inactive |
| Cc1c(CN2CCCCC2)cccc1OCCCNc1nc(NCCc2ccc(O)cc2)nc(N2CCNCC2)n1 | 23% | 26% | 3 | 101% (active) | inactive | inactive | inactive | inactive |
| COc1ccc(CNC(=O)c2cc3c(=O)n4ccccc4nc3n(CCc3ccccc3)c2=N)cc1 | 22% | 26% | -4 | 99% (active) | inactive | inactive | inactive | inactive |
| Cc1noc(C)c1S(=O)(=O)N(C)Cc1ccc(-c2ccc(Cl)cc2)o1 | 100% (active) | 10% | -3 | 100% (active) | inactive | inactive | inactive | inactive |
| COc1ccc(O)c(C(=O)c2cc(C#N)c(=O)n(-c3ccc(Oc4ccccc4)cc3)c2)c1 | 20% | 22% | 5 | 97% (active) | inactive | inactive | inactive | inactive |
| O=C(NCC1CCN(CC2CCCCC2)C1)c1cc(-c2cccc(Cl)c2)cs1 (stereo not drawn) | 8% | 51% (active) | 5 | 85% (active) | inactive | inactive | inactive | inactive |
| COc1ccc(CCNc2ccnc3cc(Cl)ccc23)cc1OC | 92% (active) | 4% | -7 | 101% (active) | inactive | inactive | inactive | inactive |
| c1ccc(-c2[nH]c3ccccc3c2CN2CCC(N3CCCCC3)CC2)nc1 | 82% (active) | 13% | -3 | 101% (active) | inactive | inactive | inactive | inactive |
| O=C(/C=C/c1ccc(C(F)(F)F)cc1)NCCCCCN1CCN(C(=O)Nc2ccc(Cl)c(Cl)c2)CC1 | -4% | 37% | 5 | 95% (active) | inactive | inactive | inactive | inactive |
| O=C(/C=C/c1ccc(Cl)c(Cl)c1)NCCCCCN1CCC(NS(=O)(=O)c2cc(Cl)cc(Cl)c2)CC1 | 5% | 7% | 3 | 83% (active) | inactive | inactive | inactive | inactive |
| O=C(N[C@H]1CCN(CCc2ccc(O[C@H]3CCNC3)c(Cl)c2)C1)c1ccc(Cl)c(Cl)c1 | -1% | 26% | 2 | 101% (active) | inactive | inactive | inactive | inactive |
| COc1ccc(NC(=O)[C@H](CC(C)C)Nc2cc(C)nc(NCc3cccc(C)c3)n2)cc1 | 90% (active) | 24% | -1 | 101% (active) | inactive | inactive | inactive | inactive |
| CCOc1ccc(CCCON2C(N)=NC(N)=NC2(C)C)cc1 | 93% (active) | 65% (active) | 0 | 93% (active) | inactive | inactive | inactive | inactive |
| CN1CCC(c2ccc(NC(=O)c3ccc(-c4cccc(C(F)(F)F)c4)o3)cc2)CC1 | 23% | 23% | -3 | 86% (active) | inactive | inactive | inactive | inactive |
| CCCOc1c(CCNCCCCNCCc2ccc3ccccc3c2OCCC)ccc2ccccc12 | 78% (active) | 100% (active) | 7 | 100% (active) | inactive | inactive | inactive | inactive |
| O=C(NCCCCCN1CCC(c2c[nH]c3ccccc23)CC1)Nc1cccc(C(F)(F)F)c1 | 11% | 51% (active) | -1 | 97% (active) | inactive | inactive | inactive | inactive |
| CCN(CCNC(=O)Nc1cc(C(F)(F)F)cc(C(F)(F)F)c1)c1cccc(C)c1 | 100% (active) | -3% | 4 | 98% (active) | inactive | inactive | inactive | inactive |
| COc1ccc(NC(=O)[C@H](CC(C)C)Nc2cc(C)nc(NCc3ccccc3C)n2)cc1 | 78% (active) | 12% | 0 | 101% (active) | inactive | inactive | inactive | inactive |
| COc1ccc(Nc2nccc(NCCNC(=O)Nc3ccccc3F)n2)cc1 | 4% | 4% | 1 | 85% (active) | inactive | inactive | inactive | inactive |

| Structure (SMILES) | growth inhibition [1] | inhibition [2] | inhibition [3] [%] | growth inhibition [4] | outcome [5] | outcome [6] | outcome [7] | outcome [8] |
| --- | --- | --- | --- | --- | --- | --- | --- | --- |
| COc1ccc(NS(=O)(=O)c2ccc(C(=O)Nc3ccc(C(F)(F)F)cc3)cc2)cc1N1CCN(CC2CC2)CC1 | -5% | 15% | 1 | 92% (active) | inactive | inactive | inactive | inactive |
| CCOC(=O)C1=C(C)N=c2sc(=Cc3ccccc3O)c(=O)n2C1c1ccc(OC)c2ccccc12 (stereo not drawn) | 38% | -6% | 1 | 97% (active) | inactive | inactive | inactive | inactive |
| CC(=O)Nc1nc(C(=O)Nc2ccc(-c3cccc(-c4nc5c(C)cccc5[nH]4)c3)cc2)cs1 | 73% (active) | 100% (active) | -4 | 101% (active) | inactive | inactive | inactive | inactive |
| COc1cc(OC)c2c(C)cc(NCCCn3ccnc3)nc2c1 | 22% | 6% | -2 | 102% (active) | inactive | inactive | inactive | inactive |
| C[C@H](NC(=O)C1CCCC1)C(=O)Nc1ccc(-c2ccc(-c3nc4ccc(C(F)(F)F)cc4[nH]3)cc2)cc1 | 70% (active) | 34% | -4 | 99% (active) | inactive | inactive | inactive | inactive |
| Nc1ncc(-c2ccsc2)cc1-c1nc2ccccc2[nH]1 | 8% | 33% | -2 | 99% (active) | inactive | inactive | inactive | inactive |
| COc1cc2c(cc1OC)C(C(=O)c1ccccc1)=NCC2 | 62% (active) | 19% | 0 | 85% (active) | inactive | inactive | inactive | inactive |
| O=C(N[C@H]1CCN(Cc2ccc(OCCN3CCCC3)c3ccccc23)C1)c1ccc(Cl)c(Cl)c1 | 51% (active) | 90% (active) | -1 | 100% (active) | inactive | inactive | inactive | inactive |
| COc1cc(-c2nc3c4ccccc4c4ccccc4c3[nH]2)cc(OC)c1OC | 10% | 4% | 5 | 90% (active) | inactive | inactive | inactive | inactive |
| COCCN(C)CCCOc1cc2c(cc1OC)ncn2-c1cc(OCc2ccccc2C(F)(F)F)c(C(N)=O)s1 | 49% | 24% | 2 | 98% (active) | inactive | inactive | inactive | inactive |
| CC(C)(C)c1cc(C(=O)N2CCN(c3nccnc3C#N)CC2)n(Cc2ccccc2)n1 | 93% (active) | -11% | -9 | 100% (active) | inactive | inactive | inactive | inactive |
| COc1ccc(-c2cncc(-c3ccc(OC)c(OC)c3)n2)cc1OC | 90% (active) | 6% | 6 | 95% (active) | inactive | inactive | inactive | inactive |
| Nc1c2c(nc3ccc(C(=O)Nc4cc(I)c(O)c(I)c4)cc13)CCCC2 | 64% (active) | 14% | 0 | 96% (active) | inactive | inactive | inactive | inactive |
| COc1ccc2c(NCCc3ccccc3)cc(-c3ccccc3)nc2c1 | 1% | 13% | 2 | 98% (active) | inactive | inactive | inactive | inactive |
| COc1ccc2ccc(OC)c(CNCCCCCCNCc3c(OC)ccc4ccc(OC)cc34)c2c1 | 32% | 100% (active) | -6 | 101% (active) | inactive | inactive | inactive | inactive |
| CCN(CC)CCCC(C)Nc1ccnc2[nH]c3ccccc3c12 (stereo not drawn) | 38% | 0% | 6 | 82% (active) | inactive | inactive | inactive | inactive |
| COc1ccc(C(=O)Nc2cc(Br)c3c(c2)CNCC3)cc1C(F)(F)F | 4% | 13% | 8 | 90% (active) | inactive | inactive | inactive | inactive |
| Cc1ccc(NC(=O)c2ccc(N3CCN(c4ccncc4)CC3)cn2)cc1F | 77% (active) | 2% | 2 | 98% (active) | inactive | inactive | inactive | inactive |
| N#Cc1cccc(NC(=O)Nc2ccc(-c3ccc(-c4nc5ccc(C(F)(F)F)cc5[nH]4)cc3)cc2)c1 | 100% (active) | 51% (active) | -2 | 102% (active) | inactive | inactive | inactive | inactive |
| CN(Cc1cccc(F)c1)C1CCN(c2cc(NC(=O)c3ccc(F)cc3)ccn2)CC1 | 36% | -3% | 3 | 95% (active) | inactive | inactive | inactive | inactive |
